Results filed as inconclusive are left out. Calls of active or inactive are those of the source. How the source made its calls, unless noted: active means hit-call score of the fitted dose curve at least 0.9, where 1 is the maximum; inconclusive means response in the unintended direction; inactive means score below 0.9.
Key:
[1] = read-out: organic anion transporter (SLCO1B1), SLCO1B1 (gene 10599); assay: CLD_SLCO1B1_6hr: CellzDirect (CLD) Gene Expression Assay for organic anion transporter (SLCO1B1) at 6 hours (AID 2283668);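 further: active means mRNA induction above DMSO baseline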
Outline: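 SLCO1B1 mRNA induction measured 6 h after dosing by quantitative nuclease protection with chemiluminescent read-out, in human primary hepatocyte cultures given chemicals at several concentrations (vehicle 0.2% DMSO). Increase over DMSO baseline fitted; morphology-based cytotoxicity annotated yes/no.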

[2] = read-out: sulfotransferase (SULT2A), SULT2A1 (gene 6822); assay: CLD_SULT2A_6hr: CellzDirect (CLD) Gene Expression Assay for sulfotransferase (SULT2A) at 6 hours (AID 2283669);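 further: hits raise transcript level above the DMSO vehicle baseline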
Outline: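 Measured 6 h after dosing, SULT2A1 mRNA in human hepatocyte lysates was quantified by S1 nuclease protection with chemiluminescent detection. Increases fitted against 0.2% DMSO vehicle baseline; phase-contrast cytotoxicity recorded yes/no.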

[3] = CLD_ACTIN_24hr: CellzDirect (CLD) Gene Expression Assay for Baseline Control (Actin) at 24 hours (AID 2283670)
Outline: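 This 24 h qNPA (S1 nuclease protection, chemiluminescence) actin transcript readout in cultured human liver primary cells serves as baseline control. Signal is fitted upward relative to 0.2% DMSO; chemicals tested at multiple concentrations across two donor preparations.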

[4] = read-out: xenobiotic metabolism (CYP1A1), CYP1A1 (gene 1543); assay: CLD_CYP1A1_24hr: CellzDirect (CLD) Gene Expression Assay for xenobiotic metabolism (CYP1A1) at 24 hours (AID 2283673);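 further: CYP1A1 mRNA level by quantitative nuclease protection with chemiluminescence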
Outline: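 Transcript levels were read at 24 h by qNPA chemiluminescence in human liver primary cells. Cells got daily fresh dosing at multiple concentrations (vehicle 0.2% DMSO). Induction fitted upward against DMSO; phase-contrast cytotoxicity annotated.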

[5] = read-out: ABC Transporter (ABCB11), ABCB11 (gene 8647); assay: CLD_ABCB11_6hr: CellzDirect (CLD) Gene Expression Assay for ABC Transporter (ABCB11) at 6 hours (AID 2283675);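 further: hits raise ABCB11 mRNA level so AC50 marks induction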
Outline: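 Read-out was ABCB11 mRNA gain of signal by quantitative nuclease protection assay, relative to 0.2% DMSO vehicle, 6 h post-dose. Cells were primary human hepatocytes from two donors, treated across multiple concentrations; phase-contrast cytotoxicity noted yes/no.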

[6] = CLD_ACTIN_6hr: CellzDirect (CLD) Gene Expression Assay for Baseline Control (Actin) at 6 hours (AID 2283676);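 further: active means increased actin mRNA relative to DMSO vehicle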
Outline: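 Baseline actin transcript level measured by qNPA (S1 nuclease protection, chemiluminescence) in human hepatocyte cultures 6 h after chemical exposure; 0.2% DMSO vehicle as reference, cytotoxicity noted from morphology.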

[7] = CCTE_Padilla_ZF_144hpf_TERATOSCORE: (Legacy) CCTE's 144 Hour Post-fertilization zebrafish Assay Teratoscore, Padilla Lab (AID 2283679; active means hit-call score of the fitted dose curve at least 0.9, where 1 is the maximum; inactive means score below 0.9;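 on AC50: zebrafish embryos with chorions exposed by immersion from 6-8 hpf to 5 dpf with daily renewal; teratogenicity score from eye scoring of death hatching and malformations at 144 hpf; higher score means more developmental defects relative to DMSO baseline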)
Outline: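 Larvae scored by eye at 144 hpf for death, hatching and malformations after a day in clean Hanks'. Before that, daily-renewed exposure at 80 uM (0.4% DMSO, 26C) from roughly 6-8 hpf through 5 dpf, 4 embryos per chemical.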

[8] = read-out: Cytochrome P450 3A4 (Homo sapiens) (UniProt P08684); assay: CLD_CYP3A4_6hr: CellzDirect (CLD) Gene Expression Assay for xenobiotic metabolism (CYP3A4) at 6 hours (AID 2283680)
Outline: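 CYP3A4 mRNA induction, 6 h after dosing of cultured primary human hepatocytes from two donors, read by quantitative nuclease protection (qNPA, chemiluminescence). Vehicle 0.2% DMSO as baseline; morphology-based cytotoxicity annotated yes/no.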

[9] = read-out: xenobiotic metabolism (CYP1A2), CYP1A2 (gene 1544); assay: CLD_CYP1A2_24hr: CellzDirect (CLD) Gene Expression Assay for xenobiotic metabolism (CYP1A2) at 24 hours (AID 2283683)
Outline: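 CYP1A2 mRNA induction measured by quantitative nuclease protection (chemiluminescent) in human primary hepatocytes 24 h after multi-concentration chemical dosing with daily fresh solutions. DMSO (0.2%) baseline; positive-direction fitting; morphology-based cytotoxicity noted.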

[10] = read-out: Broad substrate specificity ATP-binding cassette transporter ABCG2 (Homo sapiens) (UniProt Q9UNQ0); assay: CLD_ABCG2_24hr: CellzDirect (CLD) Gene Expression Assay for ABC Transporter (ABCG2) at 24 hours (AID 2283685)
Outline: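 ABCG2 mRNA induction, read as gain of chemiluminescent signal over 0.2% DMSO, was measured by quantitative nuclease protection at 24 h. Cultured human liver hepatocytes were given fresh dosing solutions of test chemicals at several concentrations each day.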

[11] = read-out: Cytochrome P450 2B6 (Homo sapiens) (UniProt P20813); assay: CLD_CYP2B6_24hr: CellzDirect (CLD) Gene Expression Assay for xenobiotic metabolism (CYP2B6) at 24 hours (AID 2283686)
Outline: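 qNPA chemiluminescent measurement of mRNA at 24 hours in human primary hepatocyte cultures from two donor preparations, with daily fresh dosing and 0.2% DMSO vehicle as baseline. Morphology-based cytotoxicity flagged yes/no.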

[12] = read-out: Cytochrome P450 2C9 (Homo sapiens) (UniProt P11712); assay: CLD_CYP2C9_24hr: CellzDirect (CLD) Gene Expression Assay for xenobiotic metabolism (CYP2C9) at 24 hours (AID 2283688)
Outline: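 Induction of CYP2C9 mRNA was quantified by quantitative nuclease protection assay (chemiluminescence), gain of signal versus 0.2% DMSO vehicle, 24 h after dosing. Human primary hepatocytes (two donors) received fresh chemical daily at multiple concentrations; morphology-based cytotoxicity flagged yes/no.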

[13] = read-out: glucuronosyltransferase (UGT1A1), UGT1A1 (gene 54658); assay: CLD_UGT1A1_6hr: CellzDirect (CLD) Gene Expression Assay for glucuronosyltransferase (UGT1A1) at 6 hours (AID 2283672)
Outline: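 UGT1A1 mRNA induction, read by quantitative nuclease protection assay, 6 h after dosing primary human hepatocytes (two donors, 0.2% DMSO vehicle). Gain of signal fitted relative to vehicle.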

[14] = read-out: ABC Transporter (ABCB11), ABCB11 (gene 8647); assay: CLD_ABCB11_24hr: CellzDirect (CLD) Gene Expression Assay for ABC Transporter (ABCB11) at 24 hours (AID 2283674; active means hit-call score of the fitted dose curve at least 0.9, where 1 is the maximum; inactive means score below 0.9)
Outline: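 ABCB11 transcript was quantified by qNPA chemiluminescence in cultured human liver hepatocytes 24 hours after dosing. Fresh dosing solutions were applied on consecutive days, against a 0.2% DMSO vehicle. Cytotoxicity was noted by phase-contrast morphology.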

[15] = read-out: Cytochrome P450 2C19 (Homo sapiens) (UniProt P33261); assay: CLD_CYP2C19_6hr: CellzDirect (CLD) Gene Expression Assay for xenobiotic metabolism (CYP2C19) at 6 hours (AID 2283678)
Outline: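 CYP2C19 transcript induction was quantified by quantitative nuclease protection assay with chemiluminescent read-out, 6 h after dosing. Cells were primary human hepatocytes from two donor preparations, given fresh dosing solutions daily in 0.2% DMSO vehicle. Activity was relative to DMSO.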

[16] = read-out: Cytochrome P450 2B6 (Homo sapiens) (UniProt P20813); assay: CLD_CYP2B6_6hr: CellzDirect (CLD) Gene Expression Assay for xenobiotic metabolism (CYP2B6) at 6 hours (AID 2283677);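 further: actives raise CYP2B6 transcript above DMSO baseline so AC50 marks an inducer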
Outline: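 CYP2B6 transcript levels, read by chemiluminescent qNPA, were fitted for increase versus DMSO baseline; cultured human liver hepatocytes from two donor preparations were harvested 6 h after exposure to test chemicals at multiple concentrations.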

[17] = read-out: HMG-CoA synthase (HMGCS2), HMGCS2 (gene 3158); assay: CLD_HMGCS2_6hr: CellzDirect (CLD) Gene Expression Assay for HMG-CoA synthase (HMGCS2) at 6 hours (AID 2283682);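 further: actives raise HMGCS2 transcript above the 0.2% DMSO vehicle baseline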
Outline: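 HMGCS2 transcript induction read by quantitative nuclease protection with chemiluminescence, 6 h after dosing of primary human hepatocytes. Baseline was 0.2% DMSO vehicle; phase-contrast morphology gave a yes/no cytotoxicity annotation.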

[18] = read-out: Cytochrome P450 (CYP24A1_1), CYP24A1 (gene 1591); assay: LTEA_HepaRG_CYP24A1_1: Life Technologies and Expression Analysis (LTEA) Assay for Cytochrome P450 (CYP24A1_1) using HepaRG (AID 2283671; active means hit-call score of the fitted dose curve at least 0.9, where 1 is the maximum; inactive means score below 0.9); conditions: mRNA level, 48 h; actives raise or lower the signal
Outline: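 Cultures of human HepaRG were treated in duplicate for 48 h (0.5% DMSO vehicle, highest dose 100 uM). CYP24A1 mRNA by qRT-PCR, normalized to ACTB, GAPDH, POLR2A.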

Measured: AC50

Chain of Broad substrate specificity ATP-binding cassette transporter ABCG2 (Homo sapiens) (Q9UNQ0 whole entry, looked up): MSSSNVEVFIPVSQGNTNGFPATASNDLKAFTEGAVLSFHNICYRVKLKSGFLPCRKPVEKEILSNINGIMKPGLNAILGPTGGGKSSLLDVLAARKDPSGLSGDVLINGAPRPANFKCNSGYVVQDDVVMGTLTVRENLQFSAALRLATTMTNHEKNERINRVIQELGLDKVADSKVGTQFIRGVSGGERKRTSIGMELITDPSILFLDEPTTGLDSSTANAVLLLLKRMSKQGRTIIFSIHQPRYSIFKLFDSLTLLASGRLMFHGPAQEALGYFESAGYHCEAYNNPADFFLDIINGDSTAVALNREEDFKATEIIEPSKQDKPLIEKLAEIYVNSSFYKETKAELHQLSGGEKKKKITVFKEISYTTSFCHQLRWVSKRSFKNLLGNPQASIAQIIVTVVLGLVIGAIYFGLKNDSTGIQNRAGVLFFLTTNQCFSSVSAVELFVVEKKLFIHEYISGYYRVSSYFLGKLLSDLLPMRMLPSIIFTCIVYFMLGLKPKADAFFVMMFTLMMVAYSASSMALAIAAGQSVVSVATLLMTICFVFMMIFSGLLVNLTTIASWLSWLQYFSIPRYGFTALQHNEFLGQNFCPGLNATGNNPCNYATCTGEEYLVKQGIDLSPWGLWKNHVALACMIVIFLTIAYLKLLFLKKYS
Chain of Cytochrome P450 3A4 (Homo sapiens) (P08684 whole entry, looked up): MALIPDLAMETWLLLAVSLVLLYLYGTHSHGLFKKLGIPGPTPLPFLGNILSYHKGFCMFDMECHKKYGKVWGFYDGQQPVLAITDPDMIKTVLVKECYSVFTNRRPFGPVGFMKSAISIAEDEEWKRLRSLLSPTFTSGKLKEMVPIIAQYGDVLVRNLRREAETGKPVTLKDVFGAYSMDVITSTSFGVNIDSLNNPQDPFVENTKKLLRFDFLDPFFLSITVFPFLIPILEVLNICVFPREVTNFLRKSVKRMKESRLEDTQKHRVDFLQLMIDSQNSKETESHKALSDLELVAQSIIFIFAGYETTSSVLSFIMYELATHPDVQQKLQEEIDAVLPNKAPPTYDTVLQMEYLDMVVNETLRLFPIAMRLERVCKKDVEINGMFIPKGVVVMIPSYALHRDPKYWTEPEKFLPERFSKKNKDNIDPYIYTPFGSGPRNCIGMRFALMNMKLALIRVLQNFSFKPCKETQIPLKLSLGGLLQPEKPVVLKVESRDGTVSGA
Chain of Cytochrome P450 2C19 (Homo sapiens) (P33261 whole entry, looked up): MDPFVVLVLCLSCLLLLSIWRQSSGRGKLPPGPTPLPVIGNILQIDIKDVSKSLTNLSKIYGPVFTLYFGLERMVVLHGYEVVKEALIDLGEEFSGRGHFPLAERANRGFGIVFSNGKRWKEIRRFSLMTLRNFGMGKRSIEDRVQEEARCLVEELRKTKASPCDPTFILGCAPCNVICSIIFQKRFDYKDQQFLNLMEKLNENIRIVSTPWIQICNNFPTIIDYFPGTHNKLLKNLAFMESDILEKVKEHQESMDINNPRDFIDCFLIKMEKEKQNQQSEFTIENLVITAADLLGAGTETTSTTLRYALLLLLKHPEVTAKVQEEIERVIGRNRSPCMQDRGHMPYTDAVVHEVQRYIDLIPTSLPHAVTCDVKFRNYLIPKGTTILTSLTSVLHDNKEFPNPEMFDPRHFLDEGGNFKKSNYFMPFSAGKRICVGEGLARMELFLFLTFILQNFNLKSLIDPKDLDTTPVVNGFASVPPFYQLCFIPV

CO/N=C(/C1=NOCCO1)c1ccccc1Oc1ncnc(Oc2ccccc2Cl)c1F
active: [7] 0.182 µM
not listed: [13] | [14] | [15] | [16] | [17] | [18]
inactive: all other assays above

OC(c1ccc(Cl)cc1)(c1ccc(Cl)cc1)C(Cl)(Cl)Cl
active: [4] 20 µM | [7] 12 µM | [8] 3.68 µM | [11] 4.08 µM
inactive: [1] | [2] | [13] | [14] | [15] | [9] | [10]

CCCN(CC)CC1COC2(CCC(C(C)(C)C)CC2)O1 (configuration not stated)
inactive: [1] | [2] | [3] | [13] | [8] | [17] | [10]
active: [4] 0.376 µM | [16] 13.4 µM | [9] 0.583 µM | [11] 9.21 µM

COCC(C)N(C(=O)CCl)c1c(C)csc1C (configuration not stated)
inactive: [1] | [2] | [13] | [4] | [14] | [6] | [8] | [10]
active: [7] 60.8 µM | [11] 11.9 µM

Nc1c(Cl)c(F)nc(OCC(=O)O)c1Cl
inactive: [1] | [3] | [4] | [7] | [10] | [11]

O=c1n(Cl)c(=O)n(Cl)c(=O)n1Cl
active: [4] 3.97 µM | [9] 3.33 µM
inactive: [1] | [2] | [13] | [14] | [15] | [7] | [8] | [17] | [11]

C=CCOC(=O)C(C)(C)OC(=O)c1cc(-n2c(=O)cc(C(F)(F)F)n(C)c2=O)ccc1Cl
inactive: [1] | [2] | [13] | [17] | [10]
active: [8] 0.29 µM | [11] 0.173 µM

CCCCC(O)(Cn1cncn1)c1ccc(Cl)cc1Cl (configuration not stated)
inactive: [1] | [3] | [13] | [6] | [8] | [10]
active: [4] 4.35 µM | [9] 1.9 µM | [11] 1.9 µM

COCc1cnc(C2=NC(C)(C(C)C)C(=O)N2)c(C(=O)O)c1 (configuration not stated)
inactive: [1] | [2] | [3] | [13] | [14] | [6] | [15] | [8] | [10]

CN=C=S
active: [7] 2.93 µM
not listed: [3] | [5] | [8] | [12] | [14] | [16] | [17]
inactive: all other assays above

— PubChem BioAssay (EPA / NIEHS)
